rCAG binder = molecules binding r(CAG) RNA repeats. r(CAG) RNA repeat, TO-PRO-1 dye displacement fluorescence. inhibition, % at 3 µM. 1.3% of 370,000 active. AID 651821;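 active = inhibition above the plate cutoff, the mean of all test compounds on that plate plus 3 SD, cut at about 35% in these data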;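 note: 0% = DMSO alone and 100% = 100 µM mitoxantrone as full dye displacement; higher means more dye released from RNA so lower well fluorescence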
MsrA inh = inhibitors of bovine MsrA. purified bovine MsrA, absorbance read-out. inhibition, % at 15.5 µM. 0.75% of 360,000 active. AID 651718; in the data active = inhibition above about 4.5%;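 note: 0% = vehicle wells with enzyme and 100% = reference inhibitor wells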
bovine MsrA act = bovine methionine sulfoxide reductase A activation; purified bovine MsrA, absorbance read-out; activation, % at 10.6 µM; 0.3% of 360,000 active; AID 602163; in the data active = activation above about 7.5%;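 note: 0% = vehicle and 100% = reference activator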
HGIII-sPLA2 inh = Inhibits HGIII-sPLA2 liposome hydrolysis, primary screen | inhibition, % at 12.2 µM | QFRET BODIPY PC-A2 liposome hydrolysis, fluorescence | 0.56% of 370,000 active | Q9NZ20;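 active = inhibition above mean plus 3 SD of compounds lying within the high and low control bounds, cut at about 19% in these data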;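 note: 0% = median of test compound wells and 100% = no enzyme DMSO wells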
Target sequence (Q9NZ20 whole entry, looked up): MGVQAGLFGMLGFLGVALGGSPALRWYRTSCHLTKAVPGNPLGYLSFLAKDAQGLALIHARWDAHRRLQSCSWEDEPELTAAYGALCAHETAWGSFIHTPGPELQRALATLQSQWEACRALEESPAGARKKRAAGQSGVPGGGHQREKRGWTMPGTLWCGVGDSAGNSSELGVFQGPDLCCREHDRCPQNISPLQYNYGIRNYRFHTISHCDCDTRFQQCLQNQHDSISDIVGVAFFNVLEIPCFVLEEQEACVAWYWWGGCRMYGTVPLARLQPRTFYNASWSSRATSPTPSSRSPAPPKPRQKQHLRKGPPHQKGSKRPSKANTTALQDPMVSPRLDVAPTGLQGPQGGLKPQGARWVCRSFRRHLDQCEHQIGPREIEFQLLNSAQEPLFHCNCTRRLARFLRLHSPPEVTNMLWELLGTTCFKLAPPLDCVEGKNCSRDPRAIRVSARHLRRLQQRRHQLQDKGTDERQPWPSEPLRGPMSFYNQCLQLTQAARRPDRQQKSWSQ
rCAG bind conf = r(CAG) RNA repeat binding, confirmation; inhibition, % at 3 µM; 70% of 4,300 active; TO-PRO-1 dye displacement fluorescence; shares compounds with rCAG binder; AID 652065;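 active = inhibition above a per-plate cutoff, the mean inhibition of sample wells plus 3 SD, cut at about 35% in these data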;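 note: loss of TO-PRO-1 fluorescence as compound displaces dye from 1x1 AA loop RNA; 0% = DMSO only wells and 100% = 100 µM mitoxantrone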
DNA CAG counter = disrupts DNA CAG TO-PRO-1 complex, flagging rCAG hits. shares compounds with rCAG binder. d(CAG) DNA oligo TO-PRO-1 dye displacement, fluorescence. inhibition, % at 3 µM. 94% of 4,300 active. AID 652068;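 active = inhibition above its plate's cutoff, the mean test-well inhibition plus 3 SD, cut at about 4.8% in these data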;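 note: 0% = DNA dye mix with DMSO and 100% = 100 µM mitoxantrone; hits displace the dye from DNA and so lower well fluorescence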
Active calls of the source: *; / = no result shown. Rows were chosen to be rich in hits. Some 2.8% of all compounds tested hit in one or more screens of this group.

SMILES	rCAG binder	MsrA inh	bovine MsrA act	HGIII-sPLA2 inh	rCAG bind conf	DNA CAG counter
Cc1cc(Cl)ccc1NC(=O)CCC(=O)N/N=C/c1cc([N+](=O)[O-])ccc1O	3	3	2	4	/	/
COC(=O)c1ccc(C(=O)OC)c(NC(=O)CN(c2ccccc2)S(=O)(=O)N(C)C)c1	4	2	-10	-2	/	/
Cc1ccc(N2NC(=O)/C(=C\c3cc4c(cc3[N+](=O)[O-])OCO4)C2=O)cc1C	64*	2	0	18	45*	18*
O=C(O)CCCNC(=O)CCCNC(=O)C(c1ccccc1)c1ccccc1	1	0	-1	13	/	/
Cc1nn(C)c(C)c1CNC(=O)c1cc2n(n1)C(C(F)(F)F)CC(c1cccs1)N2 (stereo not drawn)	-7	-1	-2	-5	/	/
COc1cc2c(cc1OC)CN(C(=O)Cn1ccccc1=O)CC2	/	/	-5	/	/	/
COc1ccc(/C=C/C(=O)NC(=S)NNC(=O)c2c(-c3ccccc3)noc2C)cc1	12	3	-2	18	/	/
CCCc1cc(=O)[nH]c(SCC(=O)Nc2cc(S(=O)(=O)N(CC)c3ccccc3)ccc2Cl)n1	60*	1	-7	-25	56*	20*
COc1ccccc1-n1c(SCC(=O)Nc2cccc3ccccc23)nc(O)cc1=O	48*	0	0	-6	20	9.0*
O=C(C(=O)N1CCN(S(=O)(=O)c2cccc(C(F)(F)F)c2)CC1)c1cccc(C(F)(F)F)c1	0	1	/	14	/	/
CCCCC[C@@H]1C=C(C(=O)O)[C@H](c2ccc(Cl)c(Cl)c2)N1S(=O)(=O)c1ccc(C)cc1	85*	0	-2	-60	87*	53*
O=C(/C=C/c1ccccc1)Nc1cc(NC(=O)/C=C/c2ccccc2)cc(C(=O)O)c1	75*	3	-2	-46	81*	52*
CCNc1ccc(Br)cc(C(=O)/C=C/c2ccccc2Cl)c1=O	46*	2	-2	3	34	15*
CCCCC(=O)N1CCN(C(=O)c2ccc3nc(C)n(C4CCCC4)c3c2)CC1	-2	/	/	13	/	/
O=C(O)c1cc(N/N=C/c2ccc(-c3ccccc3)cc2)ccc1Cl	63*	2	-3	-21	76*	40*
Cc1c(CCC(=O)O)c(=O)oc2cc(OCc3ccccc3Br)ccc12	56*	3	-2	7	43*	8.8*
COc1ccc2c(c1)c1ccc3c(c1n2C)C(=O)C=CC3=O	54*	1	-11	9	11	8.3*
O=C(O)C1=CCC(c2ccc(Cl)c(Cl)c2)N(S(=O)(=O)c2ccc(F)cc2)C1c1cccc(F)c1 (stereo not drawn)	72*	0	/	-26	68*	26*
CC(=O)NS(=O)(=O)c1ccc(NC(=O)c2cc(-c3ccc(C)cc3)nc3ccccc23)cc1	53*	2	-1	-30	35*	9.3*
COc1ccccc1N1CCN(C(=O)CSc2nc3ccccc3o2)CC1	-3	1	-4	0	/	/
CCCCC[C@@H]1C=C(C(=O)O)[C@H](c2cccc(C)c2)N1S(=O)(=O)c1ccc(C)cc1	67*	1	-4	-32	50*	16*
CCc1nnc(NS(=O)(=O)c2ccc(NC(=O)c3ccccc3OC)cc2)s1	49*	0	-4	-21	25	6.0*
C=CCOC(=O)C1=C(C)N=c2sc(=C3C(=O)N(CC(=O)O)c4ccccc43)c(=O)n2C1c1ccc(OC)cc1 (stereo not drawn)	48*	/	/	4	75*	41*
Cc1ccc(-c2n[nH]c3c2C(c2ccccc2)N(c2ccc(C(=O)O)cc2)C3=O)cc1 (stereo not drawn)	45*	0	-5	-29	26	6.2*
O=C(O)c1cccc(-n2cccc2/C=C2/NC(=O)N(c3cccc(Cl)c3)C2=O)c1	36*	3	-5	-18	35*	10*
SMILES	rCAG binder	MsrA inh	bovine MsrA act	HGIII-sPLA2 inh	rCAG bind conf	DNA CAG counter
COc1ccccc1N=Nc1nc(-c2ccccc2)c(-c2ccccc2)[nH]1	10	-1	-3	16	/	/
COC(=O)c1cc(-c2cccc(OC)c2)on1	2	1	0	0	/	/
C/C(=N\NC(=O)c1ccc(O)cc1)c1ccc2c(c1)Nc1ccccc1S2	6	1	-2	3	/	/
COc1cc(/C=N/N=C2/NC(=O)C(CC(=O)O)S2)ccc1OCc1cccc(Cl)c1 (stereo not drawn)	43*	3	-6	-8	26	5.5*
O=C(CNC(=O)c1cccs1)N/N=C/c1ccc(O)cc1O	-1	3	-3	-9	/	/
O=C(O)c1ccccc1-c1ccccc1C(=O)Nc1ccccc1	-1	1	-7	6	/	/
CCCN1CCN(CCCNC(=O)c2ccc3c(=O)n(CCc4ccccc4)c(=O)[nH]c3c2)CC1	-6	-1	2	-5	/	/
O=C(O)c1cccc(C(=O)O)c1	1	0	0	1	/	/
CN1CCN(S(=O)(=O)c2ccc3c(c2)CC(=O)N3C)CC1	7	0	0	-2	/	/
CCn1c2ccccc2c2cc(C=Nn3c(-c4ccccc4C)n[nH]c3=S)ccc21	49*	/	/	9	56*	23*
COc1ccc(-c2cc3c(=O)n(CC(=O)NCc4ccccc4F)ncn3n2)cc1	2	0	0	-2	/	/
COc1cc(NS(=O)(=O)c2ccc(NC(=S)NC(=O)C3CCCC3)cc2)nc(OC)n1	45*	-1	6	-27	33	10*
CCC(Sc1ncccc1C(=O)O)C(=O)N1CCCC1 (stereo not drawn)	43*	-2	-12	4	3	0
O=C(/C=C/c1ccccc1)Nc1scc(-c2ccccc2)c1C(=O)O	55*	3	6	-9	33	6.0*
COc1cc(NS(=O)(=O)c2ccc(NC(=S)NC(=O)CC(C)C)cc2)nc(OC)n1	29	-2	-4	-8	/	/
O=C(O)c1ccc([N+](=O)[O-])cc1	1	1	-3	-4	/	/
C=CCOc1ccc(Br)cc1/C=C1\NC(=S)N(C(C)=O)C1=O	66*	1	-9	-42	49*	15*
COc1ccc(-c2cc(C(=O)Nc3ccc(S(=O)(=O)Nc4ncccn4)cc3)c3ccccc3n2)cc1	58*	2	-3	0	56*	22*
